Reference: PubChem BioAssay AID463187 (University of Pittsburgh Molecular Library Screening Center, 2010)
Among all 220,000 compounds or so, about 1,500 (0.68%) were called active. The sample holds actives, similar compounds and a random draw of the others, so the mix is not that of the screen.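 Rule for the calls: active = Hck-Nef kinase inhibition above about 50% (limit read from the data); inactive = inhibition below that limit.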

Each compound was assayed against Tyrosine-protein kinase HCK (Homo sapiens) (UniProt P08631) (assay: Hck:Nef complex kinase activity blockers – biochemical, Z-Lyte FRET, 384-well, Hck-YEEI, primary screen (AID 463187;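 note: 0% = DMSO with Hck plus Nef and 100% = Hck alone without Nef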)). Details: Recombinant Hck-YEEI plus Nef, Z-Lyte FRET kinase assay; at 20 µM; active compounds read high.
Sequence of Tyrosine-protein kinase HCK (Homo sapiens) (P08631 whole entry, looked up): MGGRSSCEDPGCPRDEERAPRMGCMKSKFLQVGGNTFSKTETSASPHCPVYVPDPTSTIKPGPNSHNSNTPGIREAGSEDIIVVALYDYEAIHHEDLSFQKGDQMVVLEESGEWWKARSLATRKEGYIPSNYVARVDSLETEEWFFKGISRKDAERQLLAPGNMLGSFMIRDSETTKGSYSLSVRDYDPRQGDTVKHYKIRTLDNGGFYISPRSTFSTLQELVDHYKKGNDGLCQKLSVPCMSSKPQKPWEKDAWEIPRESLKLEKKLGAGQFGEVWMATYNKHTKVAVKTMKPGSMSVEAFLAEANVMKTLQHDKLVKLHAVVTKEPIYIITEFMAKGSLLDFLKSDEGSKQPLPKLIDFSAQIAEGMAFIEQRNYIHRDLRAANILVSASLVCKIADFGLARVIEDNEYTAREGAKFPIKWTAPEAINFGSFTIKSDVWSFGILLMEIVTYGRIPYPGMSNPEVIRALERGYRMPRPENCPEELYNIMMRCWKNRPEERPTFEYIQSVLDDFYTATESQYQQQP

SMILES	inhibition
CC(CNc1ccc([N+](=O)[O-])c2cccnc12)Nc1c([N+](=O)[O-])cc(C(F)(F)F)cc1[N+](=O)[O-] (stereo not drawn)	-2.43% (inactive)
O=C(NNC(=O)c1csc(-c2cccnc2)n1)Nc1ccc(Cl)cc1	52.2% (active)
CNC(=S)Nc1ccc([N+](=O)[O-])cc1	21.3% (inactive)
Cc1ccc2nc(S(=O)(=O)O)[nH]c2c1	-5.86% (inactive)
Cc1ccc(-c2nn(-c3ccccc3)cc2/C=C/C(=O)Nc2cccc(S(N)(=O)=O)c2)cc1	14.1% (inactive)
CC1=CC(C)(C)NC(=S)N1c1ccccc1	-1.08% (inactive)
CCc1nnc(NC(=O)/C=C/c2ccc(C)o2)s1	2.58% (inactive)
COc1ccc(CCn2c(=N)c(C(=O)NCc3ccco3)cc3c(=O)n4cccc(C)c4nc32)cc1	7.77% (inactive)
COc1ccc(N2CCN(c3ccc([N+](=O)[O-])cc3Cl)CC2)cc1	9.48% (inactive)
Cc1cc(=O)[nH]c(S)c1C#N	-0.332% (inactive)
Cc1ccc(OCCCC(=O)NC(C)c2ccccc2)c(C)c1 (stereo not drawn)	-1.04% (inactive)
COc1ccc(Cl)cc1C(=O)NCc1cn(C)nc1C	0.825% (inactive)
Cc1c(Nc2nc3ccccc3nc2NS(=O)(=O)c2cccs2)c(=O)n(-c2ccccc2)n1C	-1.3% (inactive)
COc1ccccc1N(C)S(=O)(=O)c1ccc(C(=O)NC2CCCCCC2)cc1	0.492% (inactive)
OCCCNc1nccc(-c2cc(Nc3cccc(Cl)c3)ncn2)n1	17.4% (inactive)
CC(C)NC(=O)/C(C#N)=C\c1ccc(N(C)C)c(Br)c1	7.25% (inactive)
COCCCn1c(-c2cccs2)nc2nc3ccccc3nc21	67.9% (active)
CNc1ccc(SC#N)cc1	33.3% (inactive)
CN(C)S(=O)(=O)c1cccc(-c2nn(-c3ccccc3)cc2/C=C2\SC(=S)N(CC(=O)O)C2=O)c1	56.2% (active)
Cc1ccc2cc(CCNC(=O)c3ccc4c(c3)OCO4)c(=O)[nH]c2c1	0.571% (inactive)
COc1ccc(-c2cc3nc(C)c(CCC(=O)NC(C)CCc4ccco4)c(C)n3n2)c(OC)c1 (stereo not drawn)	-1.24% (inactive)
CC(C)Oc1ccc(C(=O)NC(C)(C)CO)cc1	4.72% (inactive)
Cn1cnnc1Sc1ccc(CN2CCN(C3CCCC3)C(CCO)C2)o1 (stereo not drawn)	-5.92% (inactive)
CC(C)n1c(CN2CCN(Cc3ccccc3)CC2)nc2ccccc21	5.34% (inactive)

SMILES	inhibition
CCc1ccc(CNC(=O)C2CCCN(c3nc4ccccc4o3)C2)cc1 (stereo not drawn)	-20.1% (inactive)
COc1ccc(N=Cc2c(O)[nH]c3ccccc23)cc1OC	53% (active)
COc1cccc(Nc2nnc(SCC(=O)N3CC(=O)Nc4ccccc43)s2)c1	36.9% (inactive)
Cc1cc(-c2csc(N)n2)c(C)n1-c1ccccc1	7.5% (inactive)
CCS(=O)(=O)C1=NSC2=NC(=O)/C(=C\c3cc(C)n(-c4cccc(OC)c4)c3C)C(=N)N21	55.1% (active)
Cc1ccc(NC(=S)N2CCCC(c3ccccc3)=N2)cc1	-10% (inactive)
O=[N+]([O-])c1ccccc1N/N=C1\CCc2ccccc21	-4.18% (inactive)
CCOC(=O)CSc1nc2ccc(C)cc2[nH]1	10.3% (inactive)
Cc1onc(C(=O)NN)c1C(=O)N1CCN(C(c2ccccc2)c2ccccc2)CC1	16.6% (inactive)
CCOc1ccc(-c2n[nH]c(C)c2-c2ccccn2)c(O)c1	-15.5% (inactive)
O=C(NCC1CCCCC1)c1cc(S(=O)(=O)N2CCCCC2)ccc1N1CCOCC1	19.1% (inactive)
CCN(CC)c1ccc2cc(C(N)=O)/c(=N\NC(=O)c3ccncc3)oc2c1	-3.77% (inactive)
Oc1c(Cl)cc(Cl)c(Cl)c1Cc1c(O)c(Cl)cc(Cl)c1Cl	58.4% (active)
COc1cccc(CNC(=O)CCC2CCCN(Cc3ccc(OC(F)F)cc3)C2)c1 (stereo not drawn)	52.7% (active)
O=C(NCc1ccccc1)C1CCCN(S(=O)(=O)c2cccs2)C1 (stereo not drawn)	-1.98% (inactive)
Cc1c(-c2cccc(Cl)c2)nc2ccccc2c1C(=O)OCC(=O)N(C)C1CCS(=O)(=O)C1 (stereo not drawn)	-3.32% (inactive)
CC(=O)NC1C(OCc2ccccc2)OC(COC(C)=O)C(OC(C)=O)C1OC(C)=O (stereo not drawn)	0.438% (inactive)
COc1ccc(C(=O)n2nc(-c3ccc(C)cc3)nc2N)cc1OC	-1.4% (inactive)
C=CCOc1c2ccc(C(=O)N(CC)c3ccc(OC)cc3)cc2nn1C	-0.652% (inactive)
O=C(NCc1cccs1)c1cc(-c2ccccn2)nc2ccc(Br)cc12	-19.4% (inactive)
O=C(Nc1ccncc1)c1cc(-c2ccccn2)nc2ccc(Br)cc12	81.4% (active)
OCc1nc(CO)n(Cc2ccccc2)n1	0.365% (inactive)
CCC(CC)C(=O)Nc1ccc(S(=O)(=O)Nc2nccs2)cc1	15.9% (inactive)
Cc1cc(/C=N/n2cnnc2)c(C)n1-c1cccc(C(=O)O)c1	-0.934% (inactive)

SMILES	inhibition
CCN(CC)c1ccc2oc(=O)c(C)nc2c1	-14.5% (inactive)
CCOC(=O)COc1cc(OCC(=O)OCC)c2c(=O)cc(-c3ccccc3)oc2c1	-0.0489% (inactive)
CC1=NN(/C(=N\c2nnc(C)s2)Nc2ccccc2)[C@H](c2ccc(C)cc2)S1	-3.06% (inactive)
Cc1nc2ccccc2n1CC(=O)N/N=C/c1cccnc1	24.3% (inactive)
CCCN(CCC)c1ccc(C(O)c2nnc(-c3ccccc3)o2)cc1 (stereo not drawn)	-0.222% (inactive)
N/C(=N\S(=O)(=O)c1cc(C(F)(F)F)cc(C(F)(F)F)c1)c1cccs1	-0.264% (inactive)
Cc1cc(C(=O)N/N=C/c2ccc(O)c([N+](=O)[O-])c2)c(C)n1-c1ccc(F)cc1	18.7% (inactive)
CCOc1ccccc1C1C(C(=O)OC)=CN(C)C=C1C(=O)OC	71.8% (active)
CC(C)C[C@H](CO)Nc1nc(N(C)c2cccc(Cl)c2)c2ncn(C(C)C)c2n1	29.9% (inactive)
Cc1ccc(/C=C/C(=O)Nc2ccc([N+](=O)[O-])c(NC(=O)/C=C/c3ccc(C)o3)c2)o1	79.2% (active)
COc1cccc(C2Nc3cccc4cccc(c34)N2)c1	21.8% (inactive)
CC1CN(S(=O)(=O)c2ccccc2)C(C)CN1S(=O)(=O)c1ccccc1 (stereo not drawn)	2.18% (inactive)
Cc1cc(N)n2nc(-c3ccc(C(C)(C)C)cc3)cc2n1	0.862% (inactive)
CCc1ccccc1N1CN(Cc2ccco2)CNC1=S	3.91% (inactive)
Cc1c(CCOC(=O)CC23CC4CC(CC(C)(C4)C2)C3)sc[n+]1Cc1ccc([N+](=O)[O-])cc1	6.69% (inactive)
O=C(Nc1ccc(Cl)cc1)Nc1ccc(Oc2cccnc2)nc1	-9.14% (inactive)
C=CCn1c(=N)n(CC(O)COc2ccc(OC)cc2)c2ccccc21 (stereo not drawn)	16% (inactive)
CN(C(=O)COC(=O)c1cc(-c2ccco2)nc2ccccc12)C1CCS(=O)(=O)C1 (stereo not drawn)	65.3% (active)
Cc1ccc(CSCC(N)C(=O)O)cc1 (stereo not drawn)	1.34% (inactive)
CCNC(=S)NNC(=O)c1ccc2ncccc2c1	27.6% (inactive)
O=C(CN1C(=O)/C(=C\c2ccccc2F)SC1=S)Nc1nc2ccccc2s1	4.36% (inactive)
CCCNC(=O)N1CCN(C(=O)NCCC)CC1	0.793% (inactive)
COc1cccc2c1OCC(C(=O)NCc1ccc(Cl)cc1Cl)=C2	2.65% (inactive)
COc1c(O)cc2oc(-c3ccc(O)c(O)c3)cc(=O)c2c1O	97.3% (active)

SMILES	inhibition
Brc1ccc(CSc2ccc(-c3ccco3)nn2)cc1	22.4% (inactive)
COC(=O)C1=CN(Cc2ccc(OC)c(OC)c2)C=C(C(=O)OC)C1c1cccs1	79.3% (active)
Cc1ccc(CSc2nnc(-c3cnccn3)n2C)cc1	20.9% (inactive)
CC(=O)Nc1ccc(SCC(=O)Nc2ccccc2Oc2ccccc2)cc1	0.985% (inactive)
COc1cccc(C(=O)c2cc3ccc(O)cc3oc2=O)c1	63.1% (active)
Cc1ccc2nc(-c3ccncc3)cc(C(=O)Nc3ccc4c(c3)OCCO4)c2c1	-4.23% (inactive)
O=C(NCc1csc(-c2cccs2)n1)C1CC1	-1.15% (inactive)
CCOc1ccc(-c2nc(N)ncc2-c2ccccc2OC)c(O)c1	75.3% (active)
Cc1ccc(SC(CC(=O)c2ccc(C(C)(C)C)cc2)C(=O)O)cc1 (stereo not drawn)	73.6% (active)
CC1(C)CC(=O)C(C2c3ccccc3S(=O)(=O)c3ccccc32)C(=O)C1	2.74% (inactive)
N#Cc1c(-c2ccc(F)cc2)cc(C2CC2)nc1SCC(=O)c1cccs1	3.07% (inactive)
Cc1cnc(C(=O)N2CCCC(C(=O)c3ccc(C(F)(F)F)cc3)C2)cn1 (stereo not drawn)	17.7% (inactive)
CCCCn1c(N)c(N(CC)C(=O)/C=C/c2ccco2)c(=O)[nH]c1=O	-7.95% (inactive)
Cc1nn(Cc2ccc(C(=O)N3N=C(C(F)F)CC3(O)C(F)F)cc2)c(C)c1[N+](=O)[O-] (stereo not drawn)	-2.69% (inactive)
O=C(COc1ccccc1F)NNC(=O)c1ccc(N2CCCCC2)c([N+](=O)[O-])c1	2.35% (inactive)
COC(=O)CN1C(=S)N(c2ccccc2)C(=O)C1CC(=O)Nc1ccc(Cl)cc1 (stereo not drawn)	2.46% (inactive)
COc1ccc(N(CC(=O)NC2CCCC2)C(=O)CS(=O)CC(=O)Nc2ccc3c(c2)OCO3)cc1 (stereo not drawn)	20.7% (inactive)
Clc1ccc2c(c1)C1=C(C(c3ccncc3)O2)C(c2ccc(Br)cc2)n2ncnc2N1 (stereo not drawn)	83.6% (active)
CC(C)Cn1cnc2c1c(=O)n(CC(O)c1ccccc1)c(=O)n2CC(C)C (stereo not drawn)	1.05% (inactive)
COc1cc(OC)cc(C(=O)NCC(=O)OCc2csc(-c3ccccc3)n2)c1	3.87% (inactive)
O=C1c2ccccc2NC(c2ccccc2O)N1NS(=O)(=O)c1ccccc1 (stereo not drawn)	24.7% (inactive)
